Compounds with a hit are over-represented: about 6.1% of the library has one in this group of screens.
HepG2 viability: qHTS for Inhibitors of TGF-b: Cytotox Counterscreen. HepG2 CAGA-GFP viability, ATP luminescence, 18 h. Potency, µM (highest dose often 46.1 µM), hits mostly cytotoxic. 410,000 tested, 0.76% active. AID 588856, 2011
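CellTiter-Glo luminescence gave cytotoxicity after 18 hours at 37 degrees C. The cells were HepG2 CAGA-GFP in 1% FBS DMEM, stimulated with 500 pg/mL TGF-beta after compound addition. %Activity was normalised to no-cell wells (complete cell-killing) and DMSO (no toxicity), and curves were fitted and classified.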
ATXN2 expr inh: Primary qHTS for Inhibitors of ATXN expression | HEK-293 ATXN2-luciferase reporter, luminescence, 24 h | Potency, µM (series often up to 57 µM), hits mostly inhibitors | 360,000 tested, 0.72% active; note: nearly all actives have a fitted effect of over 55% in size
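qHTS (up to 57 uM final) was run with 24 h compound exposure of reporter cells at 37 °C. Each well was multiplexed: SteadyGlo luminescence measured ATXN2-luciferase expression after a fluorogenic Gly-Phe-AFC viability readout (25 uM final).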
TGFb inhibitor: qHTS for Inhibitors of TGF-b; Potency, µM (highest dose often 46.1 µM), usual class: inhibitors; AID 588855, 2011; HepG2 CAGA-GFP TGF-b/SMAD3 reporter, GFP fluorescence, 18 h; TGF-beta stimulated, 500 pg/mL final; 410,000 tested, 1.2% active; note: nearly all actives have a fitted effect of over 65% in size
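GFP signal (ex488/em500-530) from TGF-beta-stimulated HEPG2 CAGA-GFP cells, 500 pg/mL final, 18 h at 37 degrees C in DMEM plus 1% FBS, normalized to unstimulated and DMSO-stimulated controls.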
VP16 counter: VP16 counterscreen qHTS for inhibitors of ROR gamma transcriptional activity; Drosophila S2 Gal4-VP16 UAS-luciferase, luminescence, 20 h; Potency, µM (doses to about 53.6 µM), most hits filed as inhibitors; 310,000 tested, 3.5% active;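 note: Gal4-VP16 expression switched on by copper sulfate through the metallothionein promoter; nearly all actives have a fitted effect of over 50% in size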
RORg inh: qHTS for inhibitors of ROR gamma transcriptional activity. Nuclear receptor ROR-gamma (Mus musculus), P51450. Drosophila S2 Gal4-RORgamma UAS-luciferase reporter, 20 h. Potency, µM (doses to about 53.6 µM), most hits filed as inhibitors. 310,000 tested, 5.4% active. AID 2551, 2010; note: nearly all actives have a fitted effect of over 60% in size
Target sequence (P51450 whole entry, looked up, the tested form may be a part): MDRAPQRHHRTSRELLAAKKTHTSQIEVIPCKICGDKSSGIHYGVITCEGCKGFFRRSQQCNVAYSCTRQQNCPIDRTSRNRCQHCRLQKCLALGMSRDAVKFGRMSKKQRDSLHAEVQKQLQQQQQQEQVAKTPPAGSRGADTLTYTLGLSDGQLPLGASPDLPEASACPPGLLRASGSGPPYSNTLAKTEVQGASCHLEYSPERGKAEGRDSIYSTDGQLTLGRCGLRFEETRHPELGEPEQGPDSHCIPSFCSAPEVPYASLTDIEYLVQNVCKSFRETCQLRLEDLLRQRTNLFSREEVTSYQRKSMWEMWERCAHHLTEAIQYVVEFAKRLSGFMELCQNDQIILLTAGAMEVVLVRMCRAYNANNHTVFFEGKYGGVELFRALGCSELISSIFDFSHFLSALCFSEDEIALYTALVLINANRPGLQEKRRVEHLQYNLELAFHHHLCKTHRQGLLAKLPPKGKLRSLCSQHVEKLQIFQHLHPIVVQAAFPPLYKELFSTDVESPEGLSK
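Drosophila S2 cells stably expressing Gal4-DBD/mouse RORγ fusion under metallothionein promoter plus UAS-luciferase; compound 1 h, then 700 uM CuSO4 induction for 20 h at ambient temperature; inhibition read as reduced luminescence.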
ATXN viability: Viability Counterscreen for Primary qHTS for Inhibitors of ATXN expression; Potency, µM (series often up to 56.7 µM), usual class: cytotoxic; AID 651635, 2014; S2 cells (HEK-293 line with an ATXN2-luciferase reporter) viability, CellTiter-Fluor protease fluorescence, 24 h; 400,000 tested, 0.49% active; note: nearly all actives have a fitted effect of over 40% in size
A number is an active result; n = inactive; u = inconclusive; x = no result given; [ ] = remark or other dose. Calls come from the whole dose curve; as a rule, active = well fitted curve in the direction sought with a large enough effect; inconclusive = small, poorly fitted or top-dose-only effect, or another doubt; inactive = no such curve, though single readings can be large; an effect the other way counts as inactive or inconclusive.

SMILES	HepG2 viability	ATXN2 expr inh	TGFb inhibitor	VP16 counter	RORg inh	ATXN viability
CCN(CC)C(=S)S	x	x	x	3.55µM	u	x
O=C(NN=C1CCCC1)c1ccc(O)cc1O	n	n	n	11.2µM	7.94µM	n
CC1(C)NC(=O)N(CCCCOc2ccccc2[N+](=O)[O-])C1=O	x	x	x	n	n	x
COc1cccc(NC(=O)c2sc3nc(C)c(C(=O)Nc4ccc(C)cc4C)c(-c4ccco4)c3c2N)c1	n	n	n	x	x	n
C=C(c1ccc2ccccc2n1)c1cccs1	n	x	n	x	x	x
CCOC(=O)Nc1cccc(NC(=O)c2cc(OC)cc(OC)c2)c1	n	n	n	n	u	n
Cc1sc2nc(SCC(=O)NCc3ccco3)n(C)c(=O)c2c1C	n	n	n	n	n	n
CCOC(=O)c1cccc2c1-c1ccccc1/C2=N/O	n	n	u	u	n	n
C=CCn1c(Cc2nc3ccc(Cl)cc3[nH]2)n[nH]c1=S	n	n	n	n	u	n
Cn1c(=O)n(C)c2cc(CNCc3ccccc3Cl)ccc21	n	n	n	x	x	n
Cc1cccnc1Nc1nc(-c2ccccn2)cs1	n	u	u	u	0.0224µM	x
CCC(=O)N1CCc2cc(Br)cc(S(=O)(=O)NCCc3ccc(OC)c(OC)c3)c21	n	n	n	x	x	n
CC(C)CC(N)c1csc(Nc2ccc(C(=O)c3ccccc3)cc2)n1 (centres undefined)	16µM	u	18µM	x	x	u
O=C(Nc1nc2c(s1)CCCC2)c1ccc(Br)s1	n	n	n	u	11µM	u
C=CCn1c(SCc2ccc(C(=O)O)cc2)nc2sc(C)c(C)c2c1=O	n	x	n	7.1µM	4µM	n
Cc1cc(C(=O)CN2C(=O)c3ccccc3S2(=O)=O)c(C)n1CC1CCCO1 (centres undefined)	n	0.501µM	n	8.91µM	2.24µM	u
CC1(C)CC(=O)C2=C(C1)OC1=C(C(=O)CC(C)(C)C1)C2c1ccc(O)cc1O	7.1µM	n	7.1µM	6.3µM	3.2µM	u
COc1ccccc1Cn1c(=S)[nH]c2cc(C(=O)NC(C)C)ccc2c1=O	n	n	n	n	n	n
O=C(Nc1ccc(F)cc1F)c1ccc2c(c1)OCCO2	n	n	n	u	u	n
Cc1ccc(Cn2cc(CCC(=O)NC3CCCCC3)c3ccccc32)cc1	n	x	u	x	x	x
O=C(CSc1nc(-c2cccs2)cc(C(F)(F)F)n1)Nc1cc(OCC(F)(F)F)cc([N+](=O)[O-])c1	n	u	n	n	n	16µM
O=S(=O)(c1ccc(N2CCCC2)cc1)C(F)(F)F	n	n	u	5.6µM	u	n
FC(F)(F)c1cnc(C(c2ccccn2)c2ncn[nH]2)c(Cl)c1 (centres undefined)	n	n	n	n	11µM	x
O=[N+]([O-])c1cccc(/C=C/c2ccccc2)c1	n	x	n	x	x	x
O=C(NCc1cccnc1)/C(=C/c1ccc(-c2ccc(Cl)cc2)o1)S(=O)(=O)c1ccccc1	4.5µM	13µM	u	20µM	u	x
SMILES	HepG2 viability	ATXN2 expr inh	TGFb inhibitor	VP16 counter	RORg inh	ATXN viability
COc1ccc(/C=N/NC(=O)c2ccccc2O)cc1Cn1cc(Cl)cn1	n	n	n	14.1µM	6.31µM	n
COC(=O)N/N=C/c1cn(CC(C)COc2ccccc2)c2ccccc12 (centres undefined)	n	u	n	n	u	n
Oc1oc(-c2cccc3ccccc23)nc1/C=N/c1nccs1	n	n	u	13µM	8.9µM	n
COCC1CCN(Cc2cn(Cc3ccccc3)nc2-c2cc3ccccc3o2)CC1	n	n	n	n	n	n
COc1ccc(C(=O)Oc2cc(/C=N/NC(N)=S)ccc2OC)cc1	n	n	u	22.4µM	11.2µM	n
Cc1ccc2c(c1)c1ccc3c(c1n2C)C(=O)C=CC3=O	n	10µM	u	11.2µM	11.2µM	10µM
C=C(C)C1(O)OC(=O)C=C1OC (centres undefined)	n	n	n	11µM	13µM	n
CN1/C(=C\C(=O)c2cccnc2)C(C)(C)c2ccccc21	n	x	n	n	n	x
CSc1nc(C)cc(OCC(=O)N/N=C/c2ccccc2O)n1	n	14µM	u	0.71µM	0.89µM	n
CCCCCCCCN1C(=O)[C@H](CC(=O)N2CCN(C(=O)C3CC3)CC2)C[C@@]2(C(=O)OCC)CCCC=C12	x	u	x	x	x	14µM
CC1CCN(c2ccccc2NC(=S)NC(=O)c2cccs2)CC1	n	n	u	6.3µM	2.2µM	n
Cc1cc(OCC(=O)Nc2ccc(Br)cc2)cc2c1C(=O)CC(C)(C)O2	n	13µM	u	n	n	n
COc1ccc(C(=O)CC(=O)C(=O)Nc2ccccc2)cc1	n	n	n	u	u	n
CCSc1nnc2n(-c3cccc(C)c3)c(=O)c3c4c(sc3n12)CCCC4	n	n	n	x	x	u
Cn1ncc([N+](=O)[O-])c1C(=O)Nc1cccc2ccccc12	n	n	n	n	n	n
Cc1ccc(-c2noc(-c3nnn(CC(=O)Nc4ccc(C)c(Cl)c4)c3N)n2)cc1	n	x	x	x	x	x
COc1ccc2c(c1)c[n+](C)c1c3cc(OC)c(OC)cc3ccc21	x	18µM	x	x	x	u
Cc1ccc(Nc2nc3ccccc3s2)c(C)c1	n	n	n	u	u	n
CC(=O)c1cccc(NC(=O)c2ccc3c(=O)n4c(nc3c2)CCCCC4)c1	n	n	n	5µM	2.5µM	n
CCOC(=O)N1CCN(Cc2ccc3c(c2)CN(C(=O)c2noc4c2CCCC4)CCO3)CC1	x	x	x	x	x	n
